# Assay outcomes (PubChem BioAssay)
# PNC assembly inh – High Content Assay for Compounds that inhibit the Assembly of the Perinucleolar Compartment | PC3M PTB-GFP, PNC prevalence imaging, 16 h; stronger effect = lower value | activity change (PNC), negative = inhibition, % at 10 µM | hit rate 3.1% among 140,000 | AID 2417, 2010;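 active = readout at or below -70, meaning at least 70% loss of cells showing the perinucleolar compartment, a nuclear body marking cancer cells; inconclusive = readout between -30 and a set limit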
#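 Read-out is percentage of cells bearing a perinucleolar compartment, from automated 20x imaging of fixed, Hoechst-stained PC3M PTB-GFP cells. Cells were seeded 4 h, then exposed 16 h to compound (23 nl of library stock) in duplicate plates.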
# 15-hLO-2 inh – qHTS Assay for Inhibitors of 15-hLO-2 (15-human lipoxygenase 2). Polyunsaturated fatty acid lipoxygenase ALOX15B (Homo sapiens), O15296. hit rate 0.56% among 110,000. AID 881, 2007. Potency, µM (top dose mostly 57.1 µM), usual class: inhibitors. purified 15hLO-2, xylenol orange hydroperoxide absorbance; also: nearly all actives have a fitted effect of over 60% in size
#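 Purified human 15hLO-2 (50 nM) preincubated 15 min with compound, then 45 uM arachidonic acid for 90 min at RT in 25 mM Hepes pH 7.5, 0.01% Triton X-100. Hydroperoxide detected by Fe-xylenol orange; 573/405 nm absorbance ratio.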
# ALOX12 inhib – qHTS Assay for Inhibitors of 12-hLO (12-human lipoxygenase); Polyunsaturated fatty acid lipoxygenase ALOX12 (Homo sapiens), P18054; purified 12-hLO, xylenol orange hydroperoxide absorbance; Potency, µM (series often up to 57.1 µM), actives largely listed as inhibitors; hit rate 0.12% among 150,000; also: nearly all actives have a fitted effect of over 55% in size
# Target sequence (P18054 whole entry, looked up): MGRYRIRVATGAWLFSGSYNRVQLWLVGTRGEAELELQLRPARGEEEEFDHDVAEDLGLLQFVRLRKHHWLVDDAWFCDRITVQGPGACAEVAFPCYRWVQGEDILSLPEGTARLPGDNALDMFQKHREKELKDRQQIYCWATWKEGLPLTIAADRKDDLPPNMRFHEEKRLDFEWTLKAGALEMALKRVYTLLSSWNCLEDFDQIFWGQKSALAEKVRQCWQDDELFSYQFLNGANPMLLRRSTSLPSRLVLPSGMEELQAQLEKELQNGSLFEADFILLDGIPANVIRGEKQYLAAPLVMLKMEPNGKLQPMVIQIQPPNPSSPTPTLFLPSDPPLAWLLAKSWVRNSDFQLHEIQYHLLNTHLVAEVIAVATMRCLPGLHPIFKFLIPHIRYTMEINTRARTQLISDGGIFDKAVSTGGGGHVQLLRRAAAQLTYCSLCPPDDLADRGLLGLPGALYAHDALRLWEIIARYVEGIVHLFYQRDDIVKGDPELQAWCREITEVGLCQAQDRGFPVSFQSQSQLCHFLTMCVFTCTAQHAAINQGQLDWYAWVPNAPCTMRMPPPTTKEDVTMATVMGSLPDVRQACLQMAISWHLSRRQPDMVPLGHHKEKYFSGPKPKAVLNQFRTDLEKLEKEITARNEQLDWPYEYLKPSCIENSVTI
#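 150 nM 12hLO, 25 mM Hepes pH 7.0 + 0.01% Triton X-100; cpd preinc 15 min RT; 40 uM arachidonic acid, 30 min RT; Fe-XO 30 min; A573/A405 ratio as read-out.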
# Numbers stand for hits; n = inactive; u = inconclusive; x = not tested or not shown; [ ] = remark or other dose. The list is not random: actives were taken first. Their share in the collection is about 3.1%. Unless noted, calls follow the shape of the dose curve; as a rule, active = well fitted curve in the direction sought with a large enough effect; inconclusive = small, poorly fitted or top-dose-only effect, or another doubt; inactive = no such curve, though single readings can be large; an effect the other way counts as inactive or inconclusive.
SMILES,PNC assembly inh,15-hLO-2 inh,ALOX12 inhib
Cc1ccc(NC(=O)CN2C(=O)S/C(=C/c3ccc(-c4cc(C(=O)O)ccc4C)o3)C2=O)cc1C,n,20µM,n
O=S(=O)(c1ccc2c(c1)OCCO2)N1CCC(O)(c2ccc(Cl)cc2)CC1,-125,n,n
CC(C)Cc1nc2sc3c(=O)[nH]cnc3c2c2c1CCC2,u,x,n
CCc1nc(Nc2ccc(OC)c(OC)c2)c2nnn(Cc3ccccc3Cl)c2n1,-119,x,n
Cn1c(CCNC(=O)OC(C)(C)C)n[nH]c1=S,n,n,n
c1ccc2c(c1)-c1nc3ccccc3cc1[C@H]2N1CCOCC1,x,n[11.4 µM],n[11.4 µM]
Cc1cccc(/C=C(\c2nc3ccccc3[nH]2)S(=O)(=O)c2ccccc2)c1,-82,x,n
COc1ccc2nc3oc(C(=O)N4CCN(c5cccc(C(F)(F)F)c5)CC4)cc3cc2c1,n,n,n
COC(=O)c1cccc(C23CC4(C2)[C@H](CN(CC2CCCCC2)[C@@H]4c2ccccc2)C3c2ccc(C(F)(F)F)cc2)c1 (some centres undefined),x,n,n
CCC(=O)N[C@@H]1Cc2ccccc2[C@@H](c2ccccc2)C1,x,n,n
O=C(O)c1cccc(OCCO)c1,x,n[11.4 µM],n[11.4 µM]
Cc1cc(O)c(C)c(O)c1C(=O)O,x,n,n
CC(=O)OC1CC2C(C)(C)C(O)C=C[C@@]2(C)C2CC[C@@]3(C)C(c4ccoc4)OC(=O)C4OC43[C@]12C (some centres undefined),x,n,n
COC(=O)c1ccc(NC(=O)N2CCC(O)(c3cccnc3)CC2)cc1,n,n,n
COc1cc(C(=O)O)ccc1O,n,x,n
CCOC(=O)c1c(N)sc(C(=O)N2CCOCC2)c1C,-100.0,x,n
NCC[C@H](O)C(=O)N[C@H]1C[C@@H](N)[C@@H](O[C@H]2O[C@@H](CN)[C@@H](O)[C@@H](O)[C@@H]2O)[C@@H](O)[C@@H]1O[C@H]1O[C@@H](CO)[C@@H](O)[C@@H](N)[C@@H]1O,x,n,n
Cc1ccc(C)n1CCN1CCN(C(=O)c2ccco2)CC1,u,n,n
CCN(CC)S(=O)(=O)c1ccc(N2CCN(S(=O)(=O)c3ccc4c(c3)OCCO4)CC2)nc1,-91,n,n
CCC(C)NC(=O)CSC1=Nc2ccccc2C2=NC(CC(=O)NCc3ccccc3)C(=O)N12 (centres undefined),-100,x,n
O=C(COC(=O)c1cccc(S(=O)(=O)N2CCOCC2)c1)Nc1ccc2c(c1)OCO2,-100,n,n
Cn1cc(-c2nc3cnc(Oc4cccc(Cl)c4)nc3n(C3CC3)c2=O)c2ccccc21,x,n,x
FC(F)(F)c1ccc(Cl)c(NC(=S)NC2CC2)c1,n,x,n
COCC(=O)N1CCc2nc(-c3ccccc3)c3c(c2C1)CO[C@@H](C)C3,x,x,n[11.4 µM]
COC(=O)CC1C(C)(C)C(OC(C)=O)C2CC3C4CC(=O)OC(c5ccoc5)[C@]4(C)CCC3[C@@]1(C)C2=O (some centres undefined),x,n,n
SMILES,PNC assembly inh,15-hLO-2 inh,ALOX12 inhib
CCCn1c(-c2ccc(F)cc2)nc2c(NCCN3CCSCC3)nc(C)nc21,x,n,n
O=C(NC1CCCCC1)C(c1cccs1)N(C(=O)c1ccco1)c1ccc2c(c1)OCCO2 (centres undefined),-100,x,n
O=C(Nc1nn[nH]n1)c1nc(-c2ccccc2)cc(=O)[nH]1,x,n[11.4 µM],n[11.4 µM]
CCNC(=O)[C@@H]1O[C@@H](n2cnc3c(N)nc(NCCc4ccc(CCC(=O)O)cc4)nc32)[C@H](O)[C@@H]1O,x,n,n
O=C(CSc1nc2ccccc2c2ccccc12)c1ccccc1,x,n[11.4 µM],n[11.4 µM]
CN(C)S(=O)(=O)c1cccc(NC(=O)COC(=O)c2cccc(S(=O)(=O)N3CCc4ccccc4C3)c2)c1,-85,x,n
CC(C)NC(=O)N1CCC2(CC1)CCN(S(C)(=O)=O)CC2,x,n,n
CC(=O)Nc1cnc(NC(=O)c2cccc(F)c2)cc1C,u,x,n
O=C(O)CCCC(=O)Nc1ccc(Br)cc1,-100,n,n
CCCC1(C(=O)O)NC(c2ccccc2O)C2C(=O)N(Cc3ccccc3)C(=O)C21 (centres undefined),-110,n,n
Cc1ccc(S(=O)(=O)C(C#N)c2nc3ccccc3nc2N2CC(C)OC(C)C2)cc1C (centres undefined),-139,n,n
O=C(NCCCN1CCOCC1)c1ccc(Cc2nc3ccccc3[nH]2)cc1,x,x,n
CCOc1ccccc1C1CC(=O)Nc2cc3c(cc21)OCCO3 (centres undefined),-86,n,n
CCCCC/C=C\C/C=C\C/C=C\C/C=C\CCCC(=O)C(F)(F)F,x,u,n[0.00818 µM]
CCc1c(C)n([O-])c2c([n+]1=O)CCC2,-81,n[2.29 µM],n
O=C(c1cc(C(F)(F)F)cc(C(F)(F)F)c1)N1CCC2(CC1)CCN(c1ccncc1)CC2,x,n,n
CN(C)c1ncc2nc(-c3ccc(F)cc3)c(=O)n(CCC#N)c2n1,x,n,n
Cc1nc2cc(C(=O)O)ccc2n1C1CCCCC1,-100,x,n
Cc1ccc(CNC(=O)[C@H](C)[C@@H]2C[C@@]2(C)[C@@H](NC(=O)OCc2ccccc2)c2ccccc2)o1,x,n,n
COC(=O)c1c(NC(=O)c2ccc(N(C)S(=O)(=O)c3ccc(C)cc3)cc2)sc2c1CCCC2,n,x,n
CCCc1ccc(OCc2nc(-c3ccc(NC(=O)c4ccco4)cc3)no2)cc1,n,u,n
COc1ccc(-c2nc3cnc(N4CCOCC4)nc3n(-c3ccccc3)c2=O)cc1,x,n,x
COc1ccccc1-c1cncnc1NCc1cnc(C)cn1,x,n,x
Cc1cc([N+](=O)[O-])cc(C)c1OCC(=O)N/N=C/c1ccc(OC(=O)c2ccccc2)cc1,-100,x,n
CCN1CCN(C(=O)c2cc(-c3cccnc3)nc3ccc(Br)cc23)CC1,-107,n,n
SMILES,PNC assembly inh,15-hLO-2 inh,ALOX12 inhib
CCOC(=O)C(NC(=O)c1ccc(OC)cc1)(N1CCCC1=O)C(F)(F)F (centres undefined),n,x,n
CN(C)CCCCNC(=O)c1ccc(-n2c(=O)c(=O)[nH]c3ccccc32)cc1,x,x,n
O=C(O)CCN1C(=S)CSC1=S,x,n[11.4 µM],n[11.4 µM]
c1ccc(-c2cnc(-c3ccc(-c4ncc(-c5ccccc5)o4)cc3)o2)cc1,x,n[11.4 µM],n[11.4 µM]
CC(=O)OCC(=O)[C@@]1(OC(C)=O)[C@H](C)C[C@H]2[C@@H]3C[C@H](F)C4=CC(=O)C=C[C@@]4(C)[C@]3(F)[C@H](O)C[C@@]21C,x,n,n
O=C(c1ccncc1)N1CCC[C@@]2(CCN(C(c3ccccc3)c3ccccc3)C2)C1,x,n,n
COc1cc2c(cc1OC)C1=C(C#N)CC/C(=N\S(=O)(=O)c3ccccc3)N1CC2,n,n,n
CCOC(=O)N1CCN(C(=O)c2ccc(NC(C)=O)cc2)CC1,n,n,n
CC(C)CNC(=O)c1ccc(NC(=O)c2ccccc2[N+](=O)[O-])cc1,-84,x,n
CCOC(=O)CCn1c(=O)c2c(nc(Br)n2Cc2ccccc2)n(C)c1=O,n,n,n
NC[C@H](O)C1CCCCCCC1,x,n,n
COc1ccc(N2CCN(C(=O)c3cccc(Cn4cc(Cl)cn4)c3)CC2)cc1,-112,n,n
COc1ccc(N2CC(C(=O)NCc3cccnc3)CC2=O)cc1 (centres undefined),-98,n,n
Cc1ccccc1OCc1nc(-c2ccc(NC(=O)c3cccs3)cc2)no1,n,x,n
COc1ccc(CNC(=O)C2COc3ccccc3O2)cc1 (centres undefined),-100,x,n
CN(C)Cc1nsc(N(C)C)n1,x,n[11.4 µM],n[11.4 µM]
COc1ccc(NS(=O)(=O)c2ccc(I)cc2)cc1N1CCN(C)CC1,x,n,n
CCOC(=O)N1CCN(C(=O)c2ccc(Cl)c(S(=O)(=O)Nc3ccccc3)c2)CC1,u,n,n
CS(=O)(=O)N1CCC2(CC1)CN(c1ccccn1)C2,x,n,n
